Reference: PubChem BioAssay AID2061305 (National Center for Advancing Translational Sciences (NCATS), 2025)
Results filed as inconclusive are left out. Active and inactive are the calls of the source. Calls follow the shape of the dose curve; as a rule, active = well fitted inhibition curve with a large enough effect; inconclusive = small, poorly fitted or top-dose-only effect; inactive = flat fitted curve, though single readings scatter. Where a SMILES comes first, the peptide text is derived from it. [ ]: non-standard residue; d: D form. Dolaproine = CO[C@@H]([C@@H]1CCCN1)[C@@H](C)C(=O)O; Dil = CC[C@H](C)[C@H](NC)[C@@H](CC(=O)O)OC; NMeV = CN[C@H](C(=O)O)C(C)C

Test: Identification of antibody-drug conjugate (ADC) payloads which are substrates of ATP-binding cassette drug efflux transporters: ABCB1-HeLa-KB-3-1 cell line
Conditions: KB-3-1 (HeLa derivative) viability, CellTiter-Glo, 48 h
From the text: Antibody-drug conjugates (ADCs) feature an antibody recognizing a specific protein joined to a potent toxic payload. Numerous antibody-drug conjugates have received FDA approval; however, clinical resistance arises. Resistance mechanisms include decreased expression or mutation of the antibody target, impaired payload release, or increased expression of ATP-binding cassette (ABC) efflux transporters associated with multidrug resistance. We therefore sought to characterize the interaction of ABC multidrug transporters with ADC payloads. We performed a high-throughput screen with 27 common ADC payloads using cells lines expressing ABC transporters P-glycoprotein (P-gp, encoded by ABCB1) or ABCG2 (encoded by ABCG2). Confirmatory assays were also performed using cells transfected to express P-gp, ABCG2, or MRP1 (encoded by ABCC1). Several commonly used ADC payloads were substrates of P-gp, including calicheamicin gamma1, monomethyl auristatin E, DM1, and DM4. All the pyrrolobenzodiazepines tested - SJG136, SGD-1882, SG2057, and SG3199 - were substrates of P-gp, ABCG2, and MRP1. […] These findings highlight the risk of transporter-mediated resistance with certain ADC payloads and underscore the importance of selecting payloads that evade ABC transporter recognition in future ADC development.
HEK-293 cells were transfected with empty vector (pcDNA) or vector containing the human ABCB1 (MDR-19), ABCG2 (R-5), or ABCC1 gene (MRP1) and were maintained in EMEM with 2 mg/mL G418 added to maintain transporter expression. The HeLa derivative KB-3-1 and the P-gp overexpressing KB-8-5-11 subline were maintained in DMEM; KB-8-5-11 additionally received 100 ng/mL colchicine. H460 parental cells were obtained from the Division of Cancer Treatment and Diagnosis Tumor Repository, National Cancer Institute at Frederick, MD and were cultured in RPMI. The ABCG2 expressing subline H460 MX20 was generated by selecting H460 cells in 20 nM mitoxantrone. Media in all cases was supplemented with 10% FBS and 1% penicillin-streptomycin. We explored 27 common ADC payloads, in two orthogonal, paired cell line sets-a drug selected and transfected set for each transporter--to identify substrates of the ABC transporters P-gp and ABCG2. Compounds were sourced from Levena Biopharma (San Diego, CA), Selleck Chem (Houston, TX), ChemieTek (Indianapolis, IN), or Microsource Discovery Systems (Gaylordsville, CT). Screening was performed as previously described. Briefly, cells were plated at a density of 500 cells/well in 1536 well plates with compounds added using a 1536-head pin tool (Kalypsys, San Diego CA). Cells were incubated with cytotoxic drugs and processed with CellTiter Glo reagent (Promega, Madison, WI) to determine viability after 48 hours. P-gp substrates were identified by comparing compound activity between paired sets of low-expressing (sensitive) and over-expressing (resistant) cell lines.

Question: Which Potency does the source give for COC(=O)c1cc2c3c(cc(O)c2[nH]1)N(C(=O)c1cc2cc(OC)c(OC)c(OC)c2[nH]1)CC3CCl (centres undefined) here?
Answer: 0.5 nM (active)

Question: Which Potency does the source give for COc1cccc2c1C(=O)c1c(O)c3c(c(O)c1C2=O)C[C@@](O)(C(=O)CO)C[C@@H]3O[C@H]1C[C@H](N)[C@H](O)[C@H](C)O1 here?
Answer: 236 nM (active)

Question: Which Potency does the source give for CC[C@H](C)[C@@H]([C@H](N)CC(=O)N1CCC[C@H]1[C@H](OC)[C@@H](C)C(=O)N[C@@H](Cc1ccccc1)c1nccs1)N(C)C(=O)[C@@H](NC(=O)[C@@H](NC)C(C)C)C(C)C here?
Answer: 0.1 nM (active)

Question: With CC(C)(C)OC(=O)Nc1ccc2[nH]c(C(=O)N3C[C@@H](CCl)c4c3cc(O)c3ccccc43)cc2c1 as the molecule, how does the Potency read?
Answer: 5.9 nM (active)

Question: Which Potency does the source give for COc1cc2cc(c1Cl)N(C)C(=O)C[C@H](O)[C@]1(C)O[C@H]1[C@H](C)C1C[C@@](O)(NC(=O)O1)[C@H](OC)/C=C/C=C(\C)C2 here?
Answer: 4720 nM (active)

Question: For CCc1c2c(nc3ccc(O)cc13)-c1cc3c(c(=O)n1C2)COC(=O)[C@]3(O)CC, which Potency is on record?
Answer: 472 nM (active)

Question: Which Potency does the source give for COc1ccc(C2=CN3C(=O)c4cc(OC)c(OCCCOc5cc6c(cc5OC)C(=O)N5C=C(c7ccc(N)cc7)C[C@@H]5C=N6)cc4N=C[C@H]3C2)cc1 here?
Answer: 52.9 nM (active)

Question: With CN(C)CCOc1ccc2[nH]c(C(=O)N3C[C@@H](CCl)c4c3cc(O)c3ccccc43)cc2c1 as the molecule, how does the Potency read?
Answer: 0.3 nM (active)

Question: With CC[C@H](C)[C@@H]([C@H](N)CC(=O)N1CCC[C@H]1[C@H](OC)[C@@H](C)C(=O)N[C@@H](Cc1ccccc1)c1nccs1)N(C)C(=O)[C@@H](NC(=O)[C@H](C(C)C)N(C)C)C(C)C as the molecule, how does the Potency read?
Answer: 0.0748 nM (active)

Question: For CC[C@H](C)[C@@H]([C@@H](CC(=O)N1CCC[C@H]1[C@H](OC)[C@@H](C)C(=O)N[C@@H](Cc1ccccc1)C(=O)O)OC)N(C)C(=O)[C@@H](NC(=O)[C@@H](NC)C(C)C)C(C)C (H-[NMeV]V[Dil][Dolaproine]F-OH), which Potency is on record?
Answer: 66.6 nM (active)

Question: With CCN[C@H]1CO[C@@H](O[C@H]2[C@H](O[C@H]3C#C/C=C\C#C[C@]4(O)CC(=O)C(NC(=O)OC)=C3/C4=C\CSSSC)O[C@H](C)[C@@H](NO[C@H]3C[C@H](O)[C@H](SC(=O)c4c(C)c(I)c(O[C@@H]5O[C@@H](C)[C@H](O)[C@@H](OC)[C@H]5O)c(OC)c4OC)[C@@H](C)O3)[C@@H]2O)C[C@@H]1OC as the molecule, how does the Potency read?
Answer: 1.3 nM (active)

Question: With CCN(C(C)=O)[C@H]1CO[C@@H](O[C@H]2[C@H](O[C@H]3C#C/C=C\C#C[C@]4(O)CC(=O)C(NC(=O)OC)=C3/C4=C\CSSSC)O[C@H](C)[C@@H](NO[C@H]3C[C@H](O)[C@H](SC(=O)c4c(C)c(I)c(O[C@@H]5O[C@@H](C)[C@H](O)[C@@H](OC)[C@H]5O)c(OC)c4OC)[C@@H](C)O3)[C@@H]2O)C[C@@H]1OC as the molecule, how does the Potency read?
Answer: 8.4 nM (active)

Question: With CC[C@]1(O)CC2CN(CCc3c([nH]c4ccccc34)[C@@](C(=O)OC)(c3cc4c(cc3OC)N(C)[C@H]3[C@@](O)(C(=O)OC)[C@H](OC(C)=O)[C@]5(CC)C=CCN6CC[C@]43[C@@H]65)C2)C1 (some centres undefined) as the molecule, how does the Potency read?
Answer: 6.7 nM (active)

Question: With COc1cccc2c1C(=O)c1c(O)c3c(c(O)c1C2=O)C[C@@](O)(C(=O)CO)C[C@@H]3O[C@H]1C[C@H]2[C@H](O[C@@H]3[C@@H](OC)OCCN32)[C@H](C)O1 as the molecule, how does the Potency read?
Answer: 0.3 nM (active)
